Activity calls are given as the source filed them. Unless noted, how the calls were made is not given here.
Columns and labels:
[1] = tested on: Wnt5a (protein binding on small-molecule microarray); assay: small molecules binding Wnt5a protein – biophysical, small-molecule microarray, 635/667 nm fluorescence, primary screen (AID 1142); conditions: 635 nm fluorescence, higher = more signal;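 further: fluorescence read at 667 nm with signal to noise per printed feature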
[2] = ATP-based viability of Huh7 replicon cells – cell-based, CellTiter-Glo luminescence, basal, 48 h, cytotoxicity control for HCV replication inhibitor project, primary screen (AID 1143); conditions: higher = more signal, called active from +8 up or from −8 down;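 further: Huh7 hepatoma cells carrying a hepatitis C replication reporter with no stimulus; test concentration not given here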
[3] = Pseudomonas biofilm growth suppression – PAO1 strain, BacTiter-Glo luminescence, LB-PBS, primary screen (AID 1144); conditions: P. aeruginosa PAO1 biofilm, 12 h, higher = more signal
[4] = basal CRE-LacZ reporter activity in PC12 – cell-based, unstimulated, primary screen (AID 1145); conditions: no forskolin, luminescence, 4.5 h, higher = more signal, called active from +8 up or from −8 down
[5] = forskolin-driven CRE-LacZ activity in PC12 – cell-based, CRE-LacZ reporter, forskolin-stimulated, primary screen (AID 1146); conditions: luminescence, 4.5 h, higher = more signal, called active from +8 up or from −8 down;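 further: PC12 cells with 6xCRE LacZ reporter stimulated by forskolin 10 µM; beta-galactosidase reporter signal reflecting CREB driven transcription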
[6] = target: Streptavidin (Streptomyces avidinii) (UniProt P22629); assay: compounds binding control protein streptavidin – biophysical, small-molecule microarray, 635/667 nm fluorescence, artefact control for SMM compound annotation, primary screen (AID 1147); conditions: higher = more signal;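 further: signal reflects streptavidin binding to arrayed compounds as a control protein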
Sequence of Streptavidin (Streptomyces avidinii) (P22629 whole entry, looked up): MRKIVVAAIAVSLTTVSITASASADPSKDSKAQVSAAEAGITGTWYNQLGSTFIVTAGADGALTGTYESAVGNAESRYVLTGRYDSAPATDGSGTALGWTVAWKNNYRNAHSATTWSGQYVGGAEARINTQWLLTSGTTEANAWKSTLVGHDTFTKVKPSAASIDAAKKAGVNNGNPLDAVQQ

[7] = probe aInhba binding on compound microarray – biochemical, small-molecule microarray, 635/667 nm fluorescence, primary screen (AID 1148); conditions: higher = more signal;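 further: score merges 667nm spot fluorescence with signal-to-noise for antibody binding to printed compounds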
Torsin-1A (Homo sapiens) [8] = target: Torsin-1A (Homo sapiens) (UniProt O14656); assay: TOR1A wild-type binding on microarray – cell lysate, small-molecule microarray, lysate, 635/667 nm, primary screen (AID 1149); conditions: COS7 hTOR1A-WT lysate, 635 nm fluorescence, higher = more signal
Sequence of Torsin-1A (Homo sapiens) (O14656 whole entry, looked up): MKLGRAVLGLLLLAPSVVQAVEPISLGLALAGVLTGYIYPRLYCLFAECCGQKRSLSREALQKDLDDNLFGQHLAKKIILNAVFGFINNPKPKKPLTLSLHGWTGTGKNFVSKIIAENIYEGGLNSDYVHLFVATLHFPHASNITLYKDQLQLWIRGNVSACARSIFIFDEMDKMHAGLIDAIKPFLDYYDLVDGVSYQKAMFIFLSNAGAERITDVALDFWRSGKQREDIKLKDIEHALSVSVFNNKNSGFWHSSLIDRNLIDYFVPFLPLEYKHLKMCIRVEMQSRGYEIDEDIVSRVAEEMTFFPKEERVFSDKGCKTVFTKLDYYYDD

Torsin-1A (Homo sapiens) [9] = target: Torsin-1A (Homo sapiens) (UniProt O14656); assay: torsin A mutant lysate binding on microarrays – cell lysate, small-molecule microarray, COS7 lysate, 635/667 nm fluorescence, primary screen (AID 1150); conditions: COS7 hTOR1A mutant lysate, 635 nm fluorescence, higher = more signal;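 further: score pools 667 nm emission and signal to noise measuring lysate protein binding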
[10] = tested on: Sonic hedgehog protein (Shh); assay: Sonic hedgehog microarray binding compounds – biochemical, small-molecule microarray, 635/667 nm fluorescence, primary screen (AID 1151); conditions: 635 nm fluorescence, higher = more signal;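 further: Shh protein binding to compounds spotted on small-molecule microarray slides; score combines spot fluorescence intensity with signal-to-noise across triplicate slides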
[11] = optical density shifts of acrAB sulA E. coli – strain DRC41, OD650, 48 h, E. coli filamentation inducer project, primary screen (AID 1152); conditions: higher = more signal, called active from +8 up or from −8 down;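 further: E. coli MC1000 strain DRC41 lacking acrAB efflux pump and sulA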
[12] = probe aLefty1 binding on compound microarray – biochemical, small-molecule microarray, 635/667 nm fluorescence, primary screen (AID 1153); conditions: higher = more signal;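 further: score merges spot fluorescence with signal-to-noise ratio from the scanned slide images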
[13] = plasmodial surface anion channel blockers, osmotic lysis – cell-based, P. falciparum Indochina, OD700, 1 h, primary screen (AID 1154); conditions: P. falciparum Indochina infected RBC osmotic lysis, higher = more signal, called active from +8 up or from −8 down
[14] = plasmodial surface anion channel blockers, osmotic lysis – cell-based, P. falciparum Indochina, OD700, 2 h, primary screen (AID 1155);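 further: lysis reports solute entry through the parasite surface anion channel PSAC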; conditions: P. falciparum Indochina infected erythrocytes, higher = more signal, called active from +8 up or from −8 down
[15] = changes in parasitized red cell lysis, either direction – P. falciparum Indochina, OD700, 3 h, PSAC antagonist project, primary screen (AID 1156); conditions: P. falciparum-infected erythrocytes, osmotic lysis, higher = more signal, called active from +8 up or from −8 down
[16] = plasmodial surface anion channel blockers, osmotic lysis – cell-based, P. falciparum Indochina, OD700, 18 h, primary screen (AID 1157); conditions: P. falciparum Indochina infected erythrocytes, osmotic lysis OD700, 18 h; higher = more signal, called active from +8 up or from −8 down
[17] = S6 kinase pathway phospho-S6 level changes – cell-based, A549, cytoblot, luminescence, serum-stimulated, primary screen (AID 1158); conditions: 5 h, higher = more signal;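 further: serum-stimulated A549 lung adenocarcinoma cells; signal is phosphorylated S6 detected by cytoblot immunostaining with HRP secondary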
[18] = target: NADPH oxidase 2 (Homo sapiens) (UniProt P04839); assay: compounds shifting NOX2 Amplex Red fluorescence – cell-based, HEK293-NOX2, PMA-stimulated, NOX inhibitor project, primary screen (AID 1159); conditions: 45 min, higher = more signal, called active from +8 up or from −8 down; further: test concentration not given here
Sequence of NADPH oxidase 2 (Homo sapiens) (P04839 whole entry, looked up): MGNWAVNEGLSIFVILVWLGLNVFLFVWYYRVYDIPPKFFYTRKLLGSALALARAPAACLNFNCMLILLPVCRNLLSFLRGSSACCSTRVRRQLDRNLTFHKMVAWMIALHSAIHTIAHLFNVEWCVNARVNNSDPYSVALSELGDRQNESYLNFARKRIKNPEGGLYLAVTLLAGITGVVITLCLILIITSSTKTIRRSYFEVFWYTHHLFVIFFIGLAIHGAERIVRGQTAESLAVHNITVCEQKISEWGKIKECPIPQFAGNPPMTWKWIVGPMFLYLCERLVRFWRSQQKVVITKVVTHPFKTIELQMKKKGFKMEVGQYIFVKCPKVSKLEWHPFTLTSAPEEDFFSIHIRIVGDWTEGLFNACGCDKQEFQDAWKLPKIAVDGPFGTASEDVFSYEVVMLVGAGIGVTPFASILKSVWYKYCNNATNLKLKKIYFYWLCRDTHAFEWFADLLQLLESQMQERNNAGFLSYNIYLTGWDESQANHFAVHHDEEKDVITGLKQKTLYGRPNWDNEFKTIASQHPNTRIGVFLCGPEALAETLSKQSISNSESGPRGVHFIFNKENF

[19] = target: NADPH oxidase 4 (Homo sapiens) (UniProt Q9NPH5); assay: compounds shifting NOX4 Amplex Red fluorescence – cell-based, HEK293-NOX4, tetracycline-induced, NOX inhibitor project, primary screen (AID 1160); conditions: HEK293-NOX4, Amplex Red H2O2 fluorescence, 45 min; higher = more signal, called active from +8 up or from −8 down
Sequence of NADPH oxidase 4 (Homo sapiens) (Q9NPH5 whole entry, looked up): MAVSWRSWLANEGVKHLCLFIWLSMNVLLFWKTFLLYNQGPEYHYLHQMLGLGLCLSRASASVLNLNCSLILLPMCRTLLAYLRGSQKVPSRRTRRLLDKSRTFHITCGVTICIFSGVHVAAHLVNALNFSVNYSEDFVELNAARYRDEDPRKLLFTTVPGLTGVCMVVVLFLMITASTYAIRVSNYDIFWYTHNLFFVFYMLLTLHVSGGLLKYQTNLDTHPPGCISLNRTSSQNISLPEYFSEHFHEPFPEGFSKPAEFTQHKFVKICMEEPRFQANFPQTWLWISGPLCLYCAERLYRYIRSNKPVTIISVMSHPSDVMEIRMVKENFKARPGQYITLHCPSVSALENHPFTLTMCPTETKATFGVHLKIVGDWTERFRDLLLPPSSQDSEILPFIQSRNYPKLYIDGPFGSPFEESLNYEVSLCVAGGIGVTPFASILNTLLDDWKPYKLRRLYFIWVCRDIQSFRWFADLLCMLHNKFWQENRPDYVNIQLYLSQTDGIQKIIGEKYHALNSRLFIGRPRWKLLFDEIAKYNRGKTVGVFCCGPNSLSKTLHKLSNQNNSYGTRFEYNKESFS

[20] = target: NADPH oxidase 5 (Homo sapiens) (UniProt Q96PH1); assay: compounds shifting NOX5 Amplex Red fluorescence – cell-based, HEK293-NOX5, NOX inhibitor project, primary screen (AID 1161); conditions: HEK293-NOX5, ionomycin, 45 min, higher = more signal
Sequence of NADPH oxidase 5 (Homo sapiens) (Q96PH1 whole entry, looked up): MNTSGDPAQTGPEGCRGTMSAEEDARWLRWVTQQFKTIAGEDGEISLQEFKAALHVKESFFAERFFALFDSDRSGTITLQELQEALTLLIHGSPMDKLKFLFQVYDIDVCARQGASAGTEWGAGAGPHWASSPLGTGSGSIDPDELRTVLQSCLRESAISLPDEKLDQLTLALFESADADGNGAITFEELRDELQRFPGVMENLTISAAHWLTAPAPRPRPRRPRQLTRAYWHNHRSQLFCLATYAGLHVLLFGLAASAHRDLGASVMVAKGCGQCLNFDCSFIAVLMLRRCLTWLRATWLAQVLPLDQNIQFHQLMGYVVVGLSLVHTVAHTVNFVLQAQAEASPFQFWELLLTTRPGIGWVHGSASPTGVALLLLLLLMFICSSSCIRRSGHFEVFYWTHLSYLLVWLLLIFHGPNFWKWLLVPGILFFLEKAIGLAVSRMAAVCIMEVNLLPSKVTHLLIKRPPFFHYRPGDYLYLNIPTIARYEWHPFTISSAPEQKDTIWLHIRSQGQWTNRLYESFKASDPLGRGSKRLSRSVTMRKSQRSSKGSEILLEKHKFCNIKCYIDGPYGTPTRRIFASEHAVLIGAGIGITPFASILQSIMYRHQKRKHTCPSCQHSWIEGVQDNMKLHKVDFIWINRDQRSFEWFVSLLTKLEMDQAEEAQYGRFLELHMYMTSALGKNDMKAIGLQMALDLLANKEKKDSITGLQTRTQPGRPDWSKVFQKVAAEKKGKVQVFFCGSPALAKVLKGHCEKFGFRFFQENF

Row | SMILES | composite z-score [1] | z-score [2] | z-score [3] | z-score [4] | z-score [5] | composite z-score [6] | composite z-score [7] | composite z-score (Torsin-1A (Homo sapiens) [8]) | composite z-score (Torsin-1A (Homo sapiens) [9]) | composite z-score [10] | z-score [11] | composite z-score [12] | z-score [13] | z-score [14] | z-score [15] | z-score [16] | z-score [17] | z-score [18] | z-score [19] | z-score [20]
1 | O=C1C2=CC[C@H]3C(=O)N(Cc4ccccc4)C(=O)[C@H]3[C@H]2[C@H](O)[C@@H]2O[C@H]12 | -0.134 | -6.84 (inactive) | 0.252 (inactive) | 0.518 (inactive) | 25 (active) | -0.0955 | -0.128 | 0.367 | 0.216 | -0.575 | -0.536 (inactive) | -0.379 | 0.472 (inactive) | 0.147 (inactive) | -0.178 (inactive) | 0.157 (inactive) | -0.451 | -1.41 (inactive) | 0.16 (inactive) | 0.44
2 | CON=C(C)CCN1CCc2nc(-c3ccccc3)c(-c3ccccc3)cc2C1 | -0.0635 | -4.2 (inactive) | -0.925 (inactive) | 2.22 (inactive) | -0.55 (inactive) | 1.33 | -0.05 | 0.254 | 0.007 | 0.872 | -0.944 (inactive) | -0.0303 | 3.74 (inactive) | 1.17 (inactive) | 1.69 (inactive) | 0.808 (inactive) | -0.0181 | -6.35 (inactive) | -2.6 (inactive) | -6.68
3 | O=C1[C@H]2[C@H]3[C@H](O)[C@H](O)CC(=NO[C@@H]4O[C@H](CO)[C@@H](O)[C@H](O)[C@H]4O)[C@H]3CC[C@H]2C(=O)N1C[C@@H]1CCCO1 | 0.16 | 0.297 (inactive) | 0.261 (inactive) | -0.477 (inactive) | -0.105 (inactive) | 0.253 | -0.159 | 0.288 | 0.952 | -0.167 | 0.819 (inactive) | -0.0054 | 0.651 (inactive) | 0.544 (inactive) | 0.0197 (inactive) | 0.353 (inactive) | -0.164 | -2.4 (inactive) | 0.513 (inactive) | 0.488
4 | O=C1C=C[C@@H](O)[C@@H]2[C@@H]3C(=O)N(Cc4ccccc4)C(=O)[C@@H]3CC[C@@H]12 | -0.0088 | -0.122 (inactive) | -0.158 (inactive) | -0.566 (inactive) | -0.768 (inactive) | 0.222 | -0.128 | 0.418 | 0.376 | 0.632 | 0.763 (inactive) | -0.0145 | 0.09 (inactive) | 0.201 (inactive) | 0.853 (inactive) | -0.0165 (inactive) | 0.09 | 0.808 (inactive) | 0.553 (inactive) | 0.455
5 | COc1ccc(COC(=O)NN=C2C[C@@H](O)[C@@H](O)[C@@H]3[C@@H]4C(=O)N(Cc5ccccc5)C(=O)[C@@H]4CC[C@@H]23)cc1 | -0.0129 | -0.19 (inactive) | 0.99 (inactive) | -0.655 (inactive) | 0.426 (inactive) | -0.323 | 0.0785 | -0.0532 | 0.226 | 0.111 | 0.619 (inactive) | -0.0691 | 1.48 (inactive) | 0.363 (inactive) | -0.188 (inactive) | 0.648 (inactive) | -0.12 | -6.33 (inactive) | 0.284 (inactive) | -0.234
6 | CC(C)=NOC(C)CN1CCCCc2nc(C)c(C)cc21 (stereo not given) | 0.243 | 0.479 (inactive) | 0.282 (inactive) | -0.236 (inactive) | 0.0266 (inactive) | -0.28 | 0.0314 | 0.765 | 0.346 | 0.681 | -0.866 (inactive) | -0.145 | -0.147 (inactive) | -0.16 (inactive) | -0.565 (inactive) | 0.195 (inactive) | -0.618 | -0.0962 (inactive) | -0.278 (inactive) | -0.417
7 | COC(=O)[C@H](C)NC(=O)CCC1CC(OC(=O)NCCc2ccc(F)cc2)CC2(CCCC(COC(=O)NCC3CCCCC3)O2)O1 (stereo not given in full) | 0.374 | -2.59 (inactive) | 0.0852 (inactive) | 0.819 (inactive) | 0.676 (inactive) | 0.915 | -0.0963 | -0.0051 | 0.348 | 0.886 | -0.56 (inactive) | -0.0464 | 0.731 (inactive) | -0.391 (inactive) | 0.701 (inactive) | -0.957 (inactive) | 1.77 | -0.763 (inactive) | -1.47 (inactive) | -1.68
8 | CCOC(=O)[C@H](Cc1ccccc1)NC(=O)CCC1CC(OC(=O)NCc2cccc3ccccc23)CC2(CCCC(COC(=O)NCC3CCCCC3)O2)O1 (stereo not given in full) | 0.297 | -0.213 (inactive) | -0.441 (inactive) | -0.343 (inactive) | 0.895 (inactive) | 0.307 | 0.0155 | 0.156 | 0.224 | 0.955 | 0.0278 (inactive) | -0.0662 | 1.78 (inactive) | -0.393 (inactive) | -1.94 (inactive) | -0.611 (inactive) | -0.154 | 0.746 (inactive) | 0.745 (inactive) | 0.517
9 | CCN1C(=O)[C@H]2[C@H]3[C@H](O)[C@H](O)CC(=NOCC[C@@H]4C=C[C@H](OC(C)=O)[C@@H](COC(C)=O)O4)[C@@H]3CC[C@H]2C1=O | 0.0885 | -0.0735 (inactive) | 0.857 (inactive) | 0.0757 (inactive) | 0.313 (inactive) | -0.0034 | -0.109 | 0.014 | 0.296 | 0.55 | -0.405 (inactive) | -0.125 | 0.422 (inactive) | 0.329 (inactive) | -0.376 (inactive) | 0.44 (inactive) | -0.401 | 0.0899 (inactive) | -0.0656 (inactive) | 0.859
